Assay outcomes as filed in PubChem.
AmpC detergent: qHTS Inhibitors of AmpC Beta-Lactamase (assay with detergent); Potency, µM (titrated, usually from 114 µM), inactives show at the top dose activity change, negative = inhibition, usual class: inhibitors; 370,000 tested, 0.041% active; AmpC hydrolysis of nitrocefin, absorbance 480 nm, 0.01% Triton;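 also: 0% = no-compound wells and -100% = no-enzyme wells; nearly all actives have a fitted effect of over 25% in size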
Target sequence (P00811 whole entry, looked up): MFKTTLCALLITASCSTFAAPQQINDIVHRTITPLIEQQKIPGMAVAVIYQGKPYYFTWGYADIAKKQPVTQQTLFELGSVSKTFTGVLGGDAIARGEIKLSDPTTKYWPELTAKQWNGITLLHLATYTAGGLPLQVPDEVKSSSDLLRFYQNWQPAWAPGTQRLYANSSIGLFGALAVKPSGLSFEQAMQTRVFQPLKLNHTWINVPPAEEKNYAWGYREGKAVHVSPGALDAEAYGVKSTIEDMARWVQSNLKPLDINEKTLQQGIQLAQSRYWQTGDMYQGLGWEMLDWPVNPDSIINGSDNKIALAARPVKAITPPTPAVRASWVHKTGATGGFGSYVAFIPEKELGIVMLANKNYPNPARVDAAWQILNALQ
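AmpC (5.3 nM in the dispensed reagent) in 20 mM phosphate pH 7.0 with 0.01% (detergent screen) or 0.0001% Triton X-100 was preincubated with compounds for 15 min at room temperature. Nitrocefin was then added from an 800 uM solution, and hydrolysis was followed at 480 nm.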
Sm TGR block: qHTS Assay for the Inhibitors of Schistosoma Mansoni Peroxiredoxins; Schistosoma mansoni thioredoxin glutathione reductase (TGR), Q962Y6; purified TGR, DTNB reduction, TNB absorbance 405 nm; Potency, µM (series often up to 114 µM), inactives show at the top dose activity change, negative = inhibition, usual class: inhibitors; 360,000 tested, 3% active; AID 485364, 2010; also: nearly all actives have a fitted effect of over 60% in size
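TGR 20 nM + NADPH 100 uM (dispensed conc.), cpd preinc 15 min RT; start with NADPH (500 uM addition) then DTNB (15 mM addition). Kinetic TNB absorbance, 405 nm filter. Four-parameter Hill fit across titration.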
FMDV inh: High Throughput Screening for Foot and Mouth Disease Virus Antivirals; 410,000 tested, 1.2% active; Potency, µM (series often up to 57.9 µM), inactives show top-dose activity change, negative = inhibition, hits mostly inhibitors; FMDV antiviral cell-based qHTS; calls by dose curve; tested in HEK293T cells; also: read-out not given here; nearly all actives have a fitted effect of over 45% in size
AmpC no deterg: qHTS Inhibitors of AmpC Beta-Lactamase (assay without detergent). 330,000 tested, 0.52% active. AmpC nitrocefin hydrolysis, absorbance 480 nm, 0.0001% Triton. P00811. Potency, µM (series often up to 57.1 µM), without a hit: top-dose activity change, negative = inhibition, hits mostly inhibitors. AID 485341, 2010;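 also: plate controls were no compound for no effect and no enzyme for full effect; nearly all actives have a fitted effect of over 20% in size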
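AmpC (5.3 nM in the dispensed reagent) in 20 mM phosphate pH 7.0 with 0.01% (detergent screen) or 0.0001% Triton X-100 was preincubated with compounds for 15 min at room temperature. Nitrocefin was then added from an 800 uM solution, and hydrolysis was followed at 480 nm.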
AMA1-RON2 inh: qHTS for Inhibitors of AMA1-RON; Towards Development of Antimalarial Drug Lead: Primary Screen; AlphaScreen AMA1-biotinylated RON2 peptide binding; Potency, µM (doses to about 58.2 µM), for the others: at the top dose activity change, negative = inhibition, hits mostly inhibitors; 360,000 tested, 0.2% active; AID 720542, 2013;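 also: 0% = vehicle wells and -100% = peptide control; nearly all actives have a fitted effect of over 45% in size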
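AMA1 (3D7) with his tag at 25 nM final met compounds first, then biotinylated RON2 peptide at 25 nM; detection used donor plus acceptor beads, 10 µg/mL apiece, read by AlphaScreen after 30 min at room temperature.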
Active calls of the source: *; ? = inconclusive; / = no result given; [ ] = dose if it differs, or a comment. Only some compounds are listed: those with a hit (about 4.1% of all), similar ones and a draw of the others. Unless noted, calls follow the shape of the dose curve; as a rule, active = well fitted curve in the direction sought with a large enough effect; inconclusive = small, poorly fitted or top-dose-only effect, or another doubt; inactive = no such curve, though single readings can be large; an effect the other way counts as inactive or inconclusive. Unless noted, % is scaled to controls: 0 for no effect and ±100 for the full control effect; potency is read from the fitted curve at half-maximal effect.

SMILES | AmpC detergent | Sm TGR block | FMDV inh | AmpC no deterg | AMA1-RON2 inh
O=C(O)c1cc(NC(=S)NC(=O)C(c2ccccc2)c2ccccc2)ccc1Cl | -3.4% | -24.4%[57.1 µM] | 29.8% | -36.7% | 13.6%
CCN(CC)c1ccc(NC(=O)Nc2ccc(C(C)=O)cc2)cc1 | 2.8% | -1.2% | -6.5% | 0.282µM* | -4.7%
Cc1c(Cl)cccc1NC(=O)CCn1c(=O)c2cccn2c2ccccc21 | 10.8% | -9.9% | 0.0% | / | /
COc1ccc(OC)c(CN2C[C@H](Sc3ccc(F)cc3)C[C@H]2C(=O)N(C)C)c1 | / | / | -7.2% | / | /
CC(=O)c1cccc(NC(=O)CCS(=O)(=O)c2ccc(Br)s2)c1 | -12.5% | 39.8µM* | -11.4% | -34.5% | -2.3%
O=[N+]([O-])c1cc(/C=N\Nc2nccs2)ccc1O | ? | 28.2µM* | / | ? | /
CCn1c(=O)cc(SCC(=O)Nc2cccc(SC)c2)c2ccccc21 | -1.2% | 6.2% | 20µM* | -21.2% | -7.3%
CN(C)S(=O)(=O)c1ccc(/C(O)=C2/C(=O)C(=O)N(Cc3cccnc3)C2c2cccs2)cc1 (stereo not drawn) | -3.1% | 25.1µM* | 5.5% | -18.1% | -15.5%
C=C1c2cccc(O)c2C(O)=C2C(=O)[C@]3(O)C(O)=C(C(N)=O)C(=O)C(N(C)C)C3C(O)C12 (stereo partly drawn) | / | / | -8.0% | / | /
CCCCCc1c(-c2ccccc2OC)ncn1CCc1ccccc1OC | / | / | 25.1µM* | / | -19.3%
COc1ccc(C(=O)NCC(c2cccs2)S(=O)(=O)c2cccs2)cc1 (stereo not drawn) | -1.0% | -26.9% | -13.1% | / | /
O=S(=O)(c1cnc(Cl)c(Cl)c1)N1CCCc2ccccc21 | -5.5% | ? | ? | -31.7% | 9.9%
Cc1ccc(CNC(=O)CCS(=O)(=O)c2ccc(Br)s2)o1 | -4.1% | 10µM* | 1.5% | -17.1% | -5.4%
COc1ccc2nc(Nc3sc4c(c3C(N)=O)CCCC4)sc2c1 | ? | 12.6µM* | -8.0% | -36.5% | 20.1%
CCc1nc(Nc2ccc(OC)c(OC)c2)c2nnn(Cc3ccccc3Cl)c2n1 | 1.3% | -14.4% | 25.1µM* | 42.2% | 1.1%
CN1C(=O)C(Cc2cccc3ccccc23)C(=O)N(C)C1=O | -11.0% | 14.1µM* | -10.6% | -25.0% | 2.4%
COc1cccc(C2CC(c3ccc(Cl)cc3)Nc3nc(N)nn32)c1 (stereo not drawn) | -12.1% | -9.4% | -25.0% | 36.9% | -0.1%
CN1C(=O)NC(c2ccccc2)C2=C1CN(Cc1ccco1)C2=O (stereo not drawn) | -15.1% | 35.5µM* | -9.6% | -1.8% | -0.8%
Cc1c(C(=O)NCCSCc2ccccc2Cl)cccc1[N+](=O)[O-] | -2.2% | 1.2% | ? | 0.251µM* | -15.7%
CCc1ccc(S(=O)(=O)c2cn(C)c3cc(N4CCN(CC)CC4)c(F)cc3c2=O)cc1 | -0.7% | -1.9% | -0.8% | / | /
O=C(Cn1nnc(-c2ccccc2F)n1)NCc1ccco1 | -12.7% | 44.7µM* | 11.2% | 3.5%[2.29 µM] | -7.3%
O=C(Nc1nc2c(s1)CN(Cc1ccccc1)CC2)C1CCCC1 | -1.4% | ? | 12.7% | -15.2% | ?
COc1cc2c(cc1OC)C(COc1ccc3c(C)cc(=O)oc3c1)N(C(=O)c1cccc(OC)c1OC)CC2 (stereo not drawn) | 4.6% | 6.9% | -30.0% | / | /
CCC1CN(C(=O)N2CCC(C(=O)N3CCN(c4ccccc4)CC3)CC2)c2ccccc2O1 (stereo not drawn) | 6.2% | -2.6% | -13.2% | / | /
Cc1ccccc1C(=O)OC1OC(=O)C(Cl)=C1N1CCOCC1 (stereo not drawn) | 3.98µM* | -10.8% | -14.2% | 2.82µM* | 0.0%
SMILES | AmpC detergent | Sm TGR block | FMDV inh | AmpC no deterg | AMA1-RON2 inh
Cc1oc(-c2ccccc2F)nc1CS(=O)(=O)CC(=O)N1CCCCCC1 | ? | 11.2µM* | -23.5% | 16.0% | -0.7%
Cc1ccc(-n2[nH]c(C)c(/C=N/Nc3ccc([N+](=O)[O-])cc3[N+](=O)[O-])c2=O)cc1C | ? | -13.5% | 10µM* | -29.9% | 0.5%
N#C/C(=C\c1ccc(N2CCOCC2)o1)C(=O)NC1CCCCC1 | -6.0% | 35.5µM* | 10.3% | 4.7% | -6.0%
CN(C)C(=O)c1ccc(-c2nccc(NCc3cccnc3)n2)cc1 | / | / | 32.7% | / | /
NS(=O)(=O)c1cccc(NC(=O)CSc2nc3ccccc3c(=O)n2CCCN2CCOCC2)c1 | -7.2% | -4.3% | -7.3% | 31.6µM* | 21.1%
Cc1ccc2c(c1C)NC(C(=O)O)C1CC=CC21 (stereo not drawn) | ? | 2.51µM* | / | -46.8% | 11.9µM*
COc1cc(NC(=O)c2cc(-c3cc(F)ccc3OC(C)C)n[nH]2)cc(OC)c1OC | / | / | -24.1% | / | 26.4%
Cn1c(=O)c2cc(S(=O)(=O)NC(Cc3ccccc3)C(=O)NCc3ccco3)ccc2n(C)c1=O (stereo not drawn) | -10.8% | 39.8µM* | 6.2% | -0.4% | -1.5%
Cc1nc2ccc(Br)cn2c(=O)c1Cl | -23.2% | 1.3% | 3.98µM* | -17.5% | 7.3%
O=C(c1ccco1)[C@@H]1[C@@H]2C(=O)N(c3ccc(Br)cc3)C(=O)[C@@H]2C2c3ccccc3C=CN21 (stereo partly drawn) | ? | 17.8µM* | 3.5% | -27.1% | 20.0%
CCc1ccc(NC2CC(=O)N(c3ccc(OC)cc3OC)C2=O)cc1 (stereo not drawn) | ? | 35.5µM* | / | -22.1% | -12.6%
CCCCN1C(=O)C(NC(=O)c2ccc(C(C)(C)C)cc2)(C(F)(F)F)C(C(=O)OC)=C1C (stereo not drawn) | -0.3% | -2.1% | -10.1% | / | /
CC(/C=C/c1ccco1)=N\NC(=O)C(O)c1ccccc1 (stereo not drawn) | -9.8% | ? | 37.6% | -37.8% | 64.4%
O=C(c1cccc(F)c1)N1CCC[C@@]2(CCN(Cc3ccccc3)C2)C1 | / | / | -7.3% | / | /
CCOC(=O)c1ccc(N2C(=O)c3n[nH]c(-c4ccco4)c3C2c2ccc(C)cc2)cc1 (stereo not drawn) | -2.1% | -3.4% | 31.6µM* | / | /
O=C1c2ccccc2C(=O)N1Nc1ccccc1 | -8.7% | -0.5% | 0.0% | -13.1% | -9.9%
CCN(CC)CCCn1c(=S)[nH]c2cc(Cl)ccc2c1=O | ? | -1.1% | -21.0% | 28.2µM* | -0.9%
COc1cc(NC(=O)CN(C)S(=O)(=O)c2ccc3c(c2)CCCC(=O)N3)cc(OC)c1OC | -2.5% | -9.9% | -22.1% | / | /
N#CC(C#N)=C1c2cc(S(N)(=O)=O)ccc2-c2ccc(S(N)(=O)=O)cc21 | -14.0% | 4.47µM* | 25.1µM* | -10.4% | -22.4%
N#CCCS(=O)(=O)c1nnnn1-c1ccccc1 | -9.4% | 7.08µM* | / | -20.4% | /
